# Source: PubChem
# PfHsp40 yeast – restores yeast growth despite PfHsp40 toxicity; S. cerevisiae expressing PfHsp40, growth rescue, ATP luminescence; growth rescue, % at 12.5 µM; 340,000 compounds, 0.68% hits; AID 504582; in the data active means growth rescue above about 28%, passing the limit was not always enough; inconclusive means no clear call, values can overlap the other calls;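 further: yeast W303a lacking pdr1 and pdr3 grown in galactose medium; growth measured after three days at 30 °C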
# Sa RN4220 lethal – kills Staphylococcus aureus RN4220; S. aureus RN4220 growth, OD600, 16 h; inhibition, % (no concentration beside the values); 330,000 compounds, 0.33% hits; AID 1259311; in the data active means inhibition above about 85%;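 further: plate controls were untreated cells for no effect and reference antibiotic for full effect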
# Sa ugtP lethal – growth inhibition of S. aureus ugtP deletion strain; S. aureus RN4220 ugtP deletion, OD600 growth, 16 h; growth inhibition, % (test concentration not listed); 330,000 compounds, 0.54% hits; AID 1259309; in the data active means growth inhibition above about 68%;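 further: plate controls were untreated wells for no effect and antibiotic for full effect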
# Mtb hypoxia inh – reduces hypoxia-regulated biosensor signal in M. tuberculosis | M. tuberculosis hypoxia-regulated fluorescent reporter, fluorescence | fluorescence inhibition, % (concentration not given with the values) | 300,000 compounds, 0.1% hits | AID 1159583; in the data active means fluorescence inhibition mostly above about 23%, no sharp cut-off; inactive means mostly below about 17%
# MazF activator – MazEF (E. coli) toxin RNase activation. FAM/BHQ RNA-DNA oligo cleavage fluorescence, 5 h. activation, % at 20 µM. 350,000 compounds, 0.32% hits. P0AE70; in the data active means activation above about 50%
# TcdB GH inh – blocks C. difficile toxin B glycohydrolase activity | P18177 | TcdB glycohydrolase enzymatic assay, plate reader | inhibition, % at 9.99 µM | 350,000 compounds, 0.24% hits; in the data active means inhibition above about 10%
# Active calls of the source: *; ? = inconclusive; . = no result shown. A selection: hits, their analogues and other compounds. The true share with any hit is near 1.3%.
SMILES,PfHsp40 yeast,Sa RN4220 lethal,Sa ugtP lethal,Mtb hypoxia inh,MazF activator,TcdB GH inh
Cc1cc(C(=O)NN=Cc2cccnc2)cs1,.,-1.8,0.2,7.9,.,.
O=C(COc1ccc(Br)cc1)NN1C(=O)c2ccccc2C1=O,.,4.0,0.0,8.3,442.3*,0.5
O=C(O)c1cccc(NC(=S)NC(=O)c2ccc(-c3ccccc3)cc2)c1,-1.5,9.5,-6.1,11.3,-7.4,0.7
O=C(O)c1ccc2c(c1)C1C=CCC1C(c1cc3c(cc1Br)OCO3)N2 (configuration not stated),65.3*,7.7,12.5,-0.6,5.1,-0.1
O=C(Nc1ccc(Cl)c(Cl)c1)N[C@H]1CC[C@@H](CCNC(=O)c2ccc(F)cc2)O[C@@H]1CO,.,.,.,.,.,-1.7
Nc1c(C(=O)NN=Cc2ccc(Cl)cc2)cnn1-c1ccccc1,.,0.2,-2.1,-2.9,.,.
N#CCc1ccc(NC(=O)/C=C/c2ccc([N+](=O)[O-])o2)cc1,1.3,100.7*,100.4*,.,6.6,.
Cc1ccc(C2C(C(=O)c3ccco3)=C(O)C(=O)N2c2ncccn2)cc1 (configuration not stated),0.7,3.3,7.2,-2.1,-2.5,1.7
Brc1csc(C=NNc2nc3ccccc3s2)c1,.,17.7,15.3,6.7,.,.
FC(F)Sc1ccc(NC(=S)NC(c2ccccc2)c2ccccc2)cc1,4.1,99.3*,100.3*,7.8,127.1*,-0.5
C[C@@H]1CN([C@@H](C)CO)C(=O)Cc2cc(NC(=O)CCC(F)(F)F)ccc2O[C@H]1CN(C)C(=O)Nc1ccccc1,.,.,.,.,.,1.0
COCC#Cc1cnc2c(c1)C(=O)N([C@H](C)CO)C[C@H](C)[C@H](CN(C)C(=O)C1CC1)O2,.,.,.,.,.,0.5
CCN1/C(=C/c2ccc3cc(C)ccc3[n+]2CC)Sc2cc(C)c(C)cc21,10.8,100.1*,100.2*,39.9*,70.8*,-6.4
O=C(CN1c2ccccc2Sc2ccccc21)NNC(=O)Nc1ccc(Cl)c(Cl)c1,1.8,100.3*,100.8*,12.2,-4.9,-0.6
C[C@@H]1CN([C@H](C)CO)C(=O)c2cc(NC(=O)Cn3cnnn3)ccc2O[C@H]1CN(C)S(=O)(=O)c1ccc(Cl)cc1,.,.,.,.,.,-2.2
CCc1ccc(C(C)=NNC(=O)c2ccc(-n3cnnn3)cc2)cc1,.,5.4,1.1,19.5*,.,.
Cc1ccc(C=NNC(=O)CNC(=O)c2cccs2)cc1,.,-0.6,-0.4,9.6,.,.
Cc1ccc(S(=O)(=O)Oc2cccc(/C=N/n3cnnc3)c2)cc1,0.2,.,.,.,4.9,10.5*
COCc1cc(C)nc(OCC(=O)NN=Cc2ccc(-c3cccc([N+](=O)[O-])c3)o2)c1C#N,.,6.6,2.8,1.6,.,.
CN1C[C@H](O)COC[C@@H]2O[C@H](CC(=O)NC3CCCC3)CC[C@H]21,.,.,.,.,.,-1.0
O=C(CC1CC1)N1[C@H](CO)[C@@H](c2ccccc2)C12CN(Cc1ccncc1)C2,.,.,.,.,.,-1.4
CC(C)CN(C=Nc1sc2c(c1C#N)CCCCC2)CC(C)C,.,-2.0,71.5,2.7,.,.
CCCNC(=O)c1ccc2c(=O)c(O)c(-c3ccc(OC)cc3)[nH]c2c1,185.3*,-0.6,-15.7,4.8,0.2,.
FC(F)Sc1ccc(NC(=S)NCc2ccccc2)cc1,22.4,-7.0,-4.0,5.7,4.8,1.4
COc1ccc(-n2c(SCc3nnc(-c4ccccc4)o3)nnc2-c2ccccc2)cc1,-0.8,14.5,-4.6,-3.9,4.9,.
SMILES,PfHsp40 yeast,Sa RN4220 lethal,Sa ugtP lethal,Mtb hypoxia inh,MazF activator,TcdB GH inh
COc1ccc(NC(=O)N(C)C[C@H]2Oc3ccc(NC(=O)Nc4ccc5c(c4)OCO5)cc3C(=O)N([C@H](C)CO)C[C@@H]2C)cc1,54.3*,.,.,.,11.4,0.8
CCC(CC)C(=O)Oc1c(Sc2ccccc2[N+](=O)[O-])c(C)nn1C(C)(C)C,0.8,-6.8,95.6*,-8.0,-7.6,.
Cc1nn(-c2ccccc2)c(C)c1-c1cc(C(=O)NN=Cc2cccnc2)[nH]n1,.,6.4,2.4,12.4,.,.
CC(OC(=O)c1cc2sccc2n1C)C(=O)NCC1CCCO1 (configuration not stated),105.6*,4.5,3.3,8.1,-25.7,-0.1
COCC(=O)N1[C@@H](CO)[C@H](c2ccccc2)C12CN(C(=O)NC1CCCC1)C2,.,.,.,.,.,-2.5
CCOC(=O)C1=C(C)N=c2sc(=Cc3cccc([N+](=O)[O-])c3O)c(=O)n2C1c1ccc(OC)cc1OC (configuration not stated),.,-14.3,39.8,40.6*,.,.
